The values below come from PubChem BioAssay (NCATS).

Each structure is given as a SMILES string. Several values for one entry are separate records, joined by “and”; a condition that tells them apart may be missing. Identical values can stand only once. Unmarked numbers belong to inactive results. Inconclusive results are not listed. Activity calls are given as the source filed them. Unless noted, calls come from the whole dose curve; as a rule, active = well fitted curve in the direction sought with a large enough effect; inconclusive = small, poorly fitted or top-dose-only effect, or another doubt; inactive = no such curve, though single readings can be large; an effect the other way counts as inactive or inconclusive. Bounds are passed on as bounds.

Assay [1] can be described thus: Cell Viability - MRC5 (AID 434; calls by dose curve;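 note: potency is the fitted concentration of half-maximal effect; cells exposed to compound for 40 hours at 37 °C; potency reflects cytotoxicity seen as loss of intracellular ATP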). To be noted: MRC5 lung fibroblast viability, qHTS. In a few lines:
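ATP luminescence read-out (CellTiter-Glo, 20 min RT) after 40 hr, 37 °C compound exposure of 1500 MRC5 cells/well. Data normalized to DMSO (basal) and 100 uM tamoxifen (100% inhibition); AC50 from standard Hill equation.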
(qHTS replaces the single test concentration by a dilution series.)

Assay [2] is described as follows: Cell Viability - HUV-EC-C (AID 542).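 Note: cells exposed to compound for 40 hours; % is set by controls: 0 for no effect and ±100 for the full control effect; nearly all actives have a fitted effect of over 35% in size.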 The following applies: HUV-EC-C endothelial cell viability, qHTS; series mostly up to 92.2 µM. An outline of the steps: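 Cells were seeded at 1000 per well and incubated 5 hr at 37 °C before compound addition. After 40 hr at 37 °C, CellTiter-Glo reagent was added for 20 min and luminescence read. AC50 values came from Hill-equation modelling.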

A short description of assay [3]: Cellular Toxicity (caspase-3) HepG2 (AID 654).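 Note: cells exposed to compound for 16 hours before reading; 0% = DMSO alone and 100% = caspase signal from 100 µM tamoxifen.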 To be noted: HepG2 caspase-3 activation, luminescence; series mostly up to 92.2 µM. In a few lines:
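Caspase 3/7 activation in HepG2 is measured as rising luminescence after a 16 hr treatment at 37 °C. Values are scaled between DMSO basal and 100 uM tamoxifen, and AC50 is fitted with the Hill equation.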

Assay [4] can be described thus: Cellular Toxicity (caspase-3) HUV-EC-C (AID 656). To be noted: HUV-EC-C cells, caspase-3 activation (apoptosis); series mostly up to 92.2 µM. In a few lines: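 Read-out: luminescence proportional to caspase 3/7 activity, measured 20 min after adding Caspase-Glo 3/7 reagent. Cells (HUV-EC-C) had received compound for 16 hr at 37°C. Increases relative to DMSO and 100 uM tamoxifen gave concentration-response AC50 values.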

A short description of assay [5]: Cellular Toxicity (caspase-3) MRC-5 (AID 659). The following applies: MRC-5 cells, luminescence, normalized: DMSO 0%, 10 µM staurosporine 100%; series mostly up to 91.7 µM. In a few lines: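 MRC-5 fibroblasts, 1500/well; 16 h cpd, 37 °C; Caspase-Glo 3/7, 1 h RT; lumi read. Norm: DMSO = 0%, 10 uM staurosporine = 100%. Hill-fit AC50 from qHTS conc-response.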
Assay [6] is described as follows: Cellular Toxicity (caspase-3) SK-N-SH (AID 661). The following applies: SK-N-SH caspase-3 activation, qHTS, DMSO as zero, staurosporine as full; series mostly up to 91.7 µM. An outline of the steps: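 Cells were seeded and incubated 5 hr at 37 °C, dosed with compound over a concentration range for 16 hr, then given Caspase-Glo 3/7 reagent for 1 hr at room temperature before luminescence reading.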

Assay [7] can be described thus: Cellular Toxicity (caspase-3) Hek293 (AID 664).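 Note: cells exposed to compound for 16 h at 37 °C before readout.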 The following applies: HEK293 caspase-3 activation, DMSO = 0%, 100 µM tamoxifen = 100%; at 92.2 µM (top of the series). In a few lines:
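qHTS, HEK293 (human embryonic kidney), 16 h cpd exposure in complete medium. Caspase-3/7 activation = luminescence increase; normalized to DMSO/100 uM tamoxifen; Hill-fit AC50.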

A short description of assay [8]: Cellular Toxicity (caspase-3) N2a (AID 665).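 Note: compound exposure lasted 16 h at 37 °C before readout.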 The following applies: N2a cells, luminescence, normalized: DMSO 0%, 10 µM staurosporine 100%; series mostly up to 92.2 µM. In a few lines: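 Caspase-3/7 activation, measured as increased luminescence from aminoluciferin release, is quantified in mouse N2a cells exposed to compounds for 16 h. Values are normalized to DMSO and 10 uM staurosporine, with AC50 derived by Hill modelling.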

Assay [9] can be described thus: Cellular Toxicity (caspase-3) NIH 3T3 (AID 666).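 Note: caspase signal read after 16 h compound exposure; 0% = DMSO basal and 100% = 100 µM tamoxifen stimulation.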 To be noted: NIH 3T3 caspase-3 activation, apoptosis/toxicity, 0% DMSO, 100% is 100 µM tamoxifen; series mostly up to 92.2 µM. An outline of the steps: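 Cells were plated at 1000 per well and incubated 5 hr at 37°C, then compound was added for 16 hr. Caspase-Glo 3/7 reagent followed for 20 min at room temperature before luminescence was read.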

Assay [10] can be described thus: Cellular Toxicity (caspase-3) Renal Proximal Tubule (AID 667).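 Note: cells exposed to compound for 16 hours at 37 °C before detection.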 To be noted: renal proximal tubule cells, primary cells freshly taken from rat; Potency: caspase-3 activation; series mostly up to 91.7 µM. In a few lines: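 In qHTS format, rat primary proximal tubule cells seeded at 1000 per well are exposed to compounds for 16 hours at 37 °C. An increase in Caspase-Glo 3/7 luminescence indicates caspase activation.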

The nature of assay [11]: MultiTox-Fluor Cytotoxicity Assay - LYMP1-001 - Dead Cells (AID 946).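 Note: 0% = DMSO and 100% = tetraoctylammonium bromide.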 To be noted: LYMP1-001 lymphoblastoid cells, dead-cell protease fluorescence; series mostly up to 92.2 µM. An outline of the steps:
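LYMP1-001 lymphoblastoid cells (2500/well) treated 16 h at 37 C. Dead-cell protease cleavage of bis-AAF-R110 read at Ex/Em 485/520. Normalized to DMSO and 15 uM tetraoctylammonium bromide; AC50 from Hill fits.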

Assay [12] in a line: MultiTox-Fluor Cytotoxicity Assay - LYMP1-003 - Dead Cells (AID 961). Note: nearly all actives have a fitted effect of over 70% in size. Note: potency is the fitted concentration of half-maximal effect. To be noted: LYMP1-003 lymphoblastoid cells, dead-cell protease fluorescence; series mostly up to 92.2 µM. In a few lines:
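LYMP1-003 human lymphoblastoid cells (2500/well) exposed to compound 16 h at 37 C in complete medium; dead-cell protease read with bis-AAF-R110 fluorescence (Ex/Em 485/520) after 60 min at room temperature. Normalized to DMSO and 15 uM tetraoctylammonium bromide; AC50 from Hill fit.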

The nature of assay [13]: MultiTox-Fluor Cytotoxicity Assay - LYMP1-003 - Live Cells (AID 962).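 Note: 0% = DMSO only and full loss = 92 µM tetraoctylammonium bromide; cytotoxic hits lower the live-cell protease signal.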 The following applies: LYMP1-003 lymphoblastoid cells, MultiTox-Fluor live-cell protease fluorescence; series mostly up to 92.2 µM. In a few lines:
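Acute cytotoxicity is scored as a drop in live-cell protease activity in human lymphoblastoid LYMP1-003 cells after 16 hr compound exposure at 37 C. AC50 values come from Hill-equation modelling of concentration-response data.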

Assay [14] can be described thus: Cell Viability - LYMP1-003 - Assay at 24 hr (AID 963).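 Note: plate controls were DMSO only for no effect and tetraoctylammonium bromide positive control for full effect.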 The following applies: LYMP1-003 lymphoblastoid cell viability; series mostly up to 92.2 µM. In a few lines: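 Cytotoxicity is scored as a concentration-dependent fall in ATP-linked luciferase signal in human lymphoblastoid LYMP1-003 cells treated 24 hr at 37 C in complete culture medium.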
Assay [15] in a line: Cell Viability - LYMP1-002 - Assay at 24 hr (AID 993). Note: % is set by controls: 0 for no effect and ±100 for the full control effect. The following applies: LYMP1-002 lymphoblastoid cells viability; series mostly up to 92.2 µM. An outline of the steps:
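Acute toxicity is measured as concentration-dependent loss of cellular ATP in a human lymphoblastoid line (Coriell LYMP1-002) after 24 h treatment in complete medium. ATP is quantified by luciferase luminescence and AC50 derived by Hill modelling.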

A short description of assay [16]: qHTS Assay for Identification of Small Molecule Inducers of Hypoxia Response (AID 2120; active = well fitted curve in the direction sought with a large enough effect in the signal ratio, with a control signal flat, not every such curve was filed as active; the % refers to the signal ratio; note: 0% is about no effect). The following applies: hypoxia response reporter cells, beta-lactamase ratio readout; series mostly up to 104 µM. An outline of the steps: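 Cell-based qHTS for reporter induction: hypoxia response element controlled beta-lactamase in ME-180 cells. Compounds incubated 17 h at 37 degrees C; activity from blue/green (460/530 nm) ratio, inducers ranked by AC50.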

A short description of assay [17]: qHTS assay for small molecule agonists of the antioxidant response element (ARE) signaling pathway measured by Nrf2-dependant transcriptional activity - cell viability counter screen (AID 720653; active = well fitted curve in the direction sought with a large enough effect in the repeat runs; an effect the other way counts as inactive or inconclusive; note: % is set by controls: 0 for no effect and ±100 for the full control effect). To be noted: ARE-bla HepG2 viability, CellTiter-Glo ATP luminescence, 16 h; max response: active compounds read low. An outline of the steps:
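ARE-bla HepG2 cells treated with compounds for 16 h at 37C; this counter screen measures viability as intracellular ATP by CellTiter-Glo luminescence after 30 min at room temperature.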

Assay [18] in a line: qHTS assay for cell viability of HEK293 cells (AID 743288). Note: % is set by controls: 0 for no effect and ±100 for the full control effect; nearly all actives have a fitted effect of over 50% in size. To be noted: ATP luminescence (CellTiter-Glo), 18 h; max response: active compounds read low. An outline of the steps: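 Quantitative high-throughput screen: compounds were pinned onto parental HEK293 cells (2,000 per well) after a minimum 5 h settling at 37 C, incubated 18 h at 37 C, and intracellular ATP measured by luciferase luminescence.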

Assay [19] can be described thus: qHTS assay for cell viability of the p53RE-bla HCT-116 cell line (AID 743292). Note: % is set by controls: 0 for no effect and ±100 for the full control effect; nearly all actives have a fitted effect of over 55% in size. The following applies: p53RE-bla HCT-116 viability, ATP luminescence, 16 h; series mostly up to 95 µM. An outline of the steps: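 HCT-116 p53RE-bla cells seeded 4,000/well; 5 h at 37 C; compound (DMSO) added; 16 h at 37 C; CellTiter-Glo added, 30 min RT; luminescence read.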
The target in assay [20] is Peroxisome proliferator-activated receptor alpha (Homo sapiens) (UniProt Q07869). The experiment in a line: qHTS assay for small molecule agonists of the peroxisome proliferator-activated receptor alpha (PPARalpha) signaling pathway (AID 651778). Note: % of control where 0% means no effect. The following applies: PathHunter PPARalpha complementation, chemiluminescence, 6 h; max response: active compounds read high. In a few lines: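 Enzyme-fragment complementation assay in which ligand-bound PPARalpha translocates and forms an active enzyme that generates chemiluminescence. Cells were plated overnight, exposed to compound for 6 hr at 37 C, and then given detection reagent for 60 min at room temperature.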
Sequence of Peroxisome proliferator-activated receptor alpha (Homo sapiens) (Q07869 whole entry, looked up, the tested form may be a part): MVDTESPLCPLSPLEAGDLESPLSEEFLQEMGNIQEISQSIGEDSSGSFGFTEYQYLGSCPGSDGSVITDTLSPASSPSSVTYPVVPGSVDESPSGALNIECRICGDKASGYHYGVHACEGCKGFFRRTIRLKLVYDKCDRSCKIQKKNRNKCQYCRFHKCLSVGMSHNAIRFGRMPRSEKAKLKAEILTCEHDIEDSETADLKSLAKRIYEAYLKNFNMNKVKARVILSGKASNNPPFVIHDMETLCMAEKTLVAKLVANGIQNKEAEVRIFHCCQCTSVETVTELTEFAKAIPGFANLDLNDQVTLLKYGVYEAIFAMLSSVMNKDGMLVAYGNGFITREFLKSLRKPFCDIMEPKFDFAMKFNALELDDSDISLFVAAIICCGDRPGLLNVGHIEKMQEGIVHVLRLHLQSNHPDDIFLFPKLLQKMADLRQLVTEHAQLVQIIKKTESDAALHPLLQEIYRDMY

On to `c1ccc(Nc2cccc3ccccc23)cc1`, for which the Potency in assay [1] was more than 92 µM. Further, the Potency entry in assay [2], in assay [3], in assay [4], in assay [10], in [11] and in assay [12] was “inactive” each time. The Potency entry in assay [13], in [14], in [15], in assay [16] and in assay [19] was “inactive” in each case. Also, the call in [5], in assay [6], in assay [8] and in [9] was inactive. For the same compound, in assay [7], the caspase-3 activation is 4.83%. The max response in [17] was -11.3% and -26.9%; in [18], -6.95% and -18%.
For the compound `O=C(Cl)c1ccc([N+](=O)[O-])cc1`, the Potency in assay [1] is more than 92 µM. Further, the Potency result in [2], in assay [3], in assay [4], in assay [10], in [11] and in assay [12] was “inactive” in each case. The Potency entry in assay [13], in assay [14], in assay [15], in [16] and in [19] was “inactive” each time. The outcome in assay [5], in assay [6], in assay [8] and in [9] was inactive. In addition, the caspase-3 activation in assay [7] was -0.0349%. The max response was -4.65% in [20], 1.64% in assay [17] and 0.724% in assay [18].
Consider `Clc1nc2ccccc2nc1Cl`, for which the Potency in [1] was more than 92 µM. The Potency entry in assay [2], in assay [3], in assay [4], in assay [10], in assay [11] and in assay [12] was “inactive” each time. Moreover, the Potency entry in assay [13], in assay [14], in assay [15], in assay [16] and in assay [19] was “inactive” each time. The compound was called inactive in assay [5], in assay [6], in assay [8] and in assay [9]. Besides, the caspase-3 activation in [7] is 15.8%. Further, the figures for the max response in assay [20], in assay [17] and in assay [18] were 0.306%, 0.874% and -15.1%, respectively.
With `Nc1ccccc1O`, the figures for the Potency in assay [1] and in assay [12] were more than 92 µM and 10 µM (active), respectively. The Potency result in [2], in [3], in assay [4], in [10], in assay [11] and in assay [14] was “inactive” in each case. Further, the Potency result in [15], in assay [16] and in assay [19] was “inactive” throughout. For the same compound, the call in assay [5], in assay [6], in assay [8] and in assay [9] was inactive. Besides, the caspase-3 activation in assay [7] is 4.27%. Besides, the max response was -1.39% in [20], -24.7% in assay [17] and -3.09% in assay [18].
Regarding `NC(=O)Nc1nc2ccccc2[nH]1`, the Potency in assay [1] was more than 92 µM. Moreover, the Potency result in [2], in assay [3], in assay [4], in assay [10], in assay [11] and in [12] was “inactive” in each case. The Potency entry in assay [13], in assay [14], in assay [15], in assay [16] and in assay [19] was “inactive” throughout. For the same compound, the result in assay [5], in assay [6], in [8] and in assay [9] was inactive. For the same compound, the caspase-3 activation in assay [7] is -0.34%. In addition, the results for the max response in assay [20], in assay [17] and in assay [18] were -2.7%, -9.91% and -5.65%, respectively.
